Only some compounds are listed: those with a hit (about 2.5% of all), similar ones and a draw of the others.
D2 ag-1: HTS Assay for Allosteric Agonists of the Human D2 Dopamine Receptor: Primary Screen for Agonists. activation, % at 2 µM. actives 0.53% (n = 340,000). HEK293 T-REx D2 cells, calcium flux agonist mode;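 active = activation over 3 SD above normal in the single-dose calcium agonist read, cut at about 30% in these data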; note: 0% is about no effect
Target sequence (P14416 whole entry, looked up): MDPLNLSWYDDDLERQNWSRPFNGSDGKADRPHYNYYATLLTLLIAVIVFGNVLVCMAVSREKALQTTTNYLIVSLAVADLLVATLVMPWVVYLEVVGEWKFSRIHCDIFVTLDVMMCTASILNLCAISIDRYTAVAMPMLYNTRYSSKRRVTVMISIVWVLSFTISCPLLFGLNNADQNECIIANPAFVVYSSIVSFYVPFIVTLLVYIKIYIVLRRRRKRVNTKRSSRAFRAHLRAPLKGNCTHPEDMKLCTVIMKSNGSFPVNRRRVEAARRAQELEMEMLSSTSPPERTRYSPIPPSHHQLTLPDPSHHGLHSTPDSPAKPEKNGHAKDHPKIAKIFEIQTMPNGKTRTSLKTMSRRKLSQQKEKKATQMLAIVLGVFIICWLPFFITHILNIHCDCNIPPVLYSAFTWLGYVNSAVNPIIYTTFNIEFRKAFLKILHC
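Agonism scored from kinetic calcium signal (1 read/sec, 180 s) following compound pin transfer, after a 10 s baseline. Cells: HEK293 Trex line expressing inducible D2 receptor coupled to calcium, dye-loaded after overnight culture at 30 C.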
D2 PAM-1: HTS Assay for Positive Allosteric Modulators of the Human D2 Dopamine Receptor: Primary Screen for Potentiators; D(2) dopamine receptor (Homo sapiens), P14416; potentiation, % at 10 µM; AID 485347, 2010; HEK293 T-REx D2, calcium flux, EC20 dopamine potentiation; actives 0.34% (n = 340,000);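 active = potentiation over 3 SD above the plate norm, cut at about 30% in these data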; note: 0% is about no effect
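Potentiation of an EC20 dopamine calcium response is measured in a force-coupled, tetracycline-inducible Hek293 Trex D2 line. Compound-only kinetic reads over 180 s flag agonists before dopamine addition.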
D2 antagonist: HTS Assay for Allosteric Antagonists of the Human D2 Dopamine Receptor: Primary Screen for Antagonists. D(2) dopamine receptor (Homo sapiens), P14416. HEK293 TREx D2 cells, calcium flux, dopamine EC80. inhibition, % at 10 µM. actives 2% (n = 340,000); in the data active = inhibition above about 30%; inactive = below that, where a call was filed; note: 0% is about no effect
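Calcium mobilization kinetics were recorded at 1 s intervals in tetracycline-induced HEK293 T-REx D2 cells, first for 180 s after compound addition and then 180 s after EC80 dopamine.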
D2 PAM-2: Beta-Arrestin HTS for Positive Allosteric Modulators of the Human D2 Dopamine Receptor: Potentiators; D(2) dopamine receptor (Homo sapiens), P14416; DiscoveRx D2 beta-arrestin cells, luminescence, 90 min; 100% = 57 uM dopamine signal; potentiation, % (concentration not given with the values); actives 0.23% (n = 360,000); in the data active = potentiation above about 50%; inconclusive = mostly about 30% to 49%
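PathHunter beta-arrestin assay in DiscoveRx D2 cells. Compounds were added with an EC20 of dopamine (50 nM final) for 90 min at 37 deg C. Luminescence was read 1 h after detection reagent, with 57 uM dopamine as the EC100 control.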
D2 ag-2: Beta-Arrestin HTS for Positive Allosteric Modulators of the Human D2 Dopamine Receptor: Agonists; D(2) dopamine receptor (Homo sapiens), P14416; DiscoveRx PathHunter D2 beta-arrestin, luminescence, 90 min; 100% = 57 uM dopamine signal; activation, % (no concentration beside the values); actives 0.084% (n = 360,000); AID 624465, 2012; in the data active = activation above about 40%; inconclusive = between about 15% and that limit
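DiscoveRx PathHunter D2 beta-arrestin cells (2,100/well) attached overnight, then compound-stimulated 90 min at 37 C in HBSS/10 mM HEPES/0.1% Tween-20 buffer; beta-galactosidase complementation read by luminescence after 1 h at ambient temperature. Dopamine 57 uM final (EC100) as control.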
Apoferritin bind: qHTS Assay for Identification of Novel General Anesthetics; Potency, µM (titrated, usually from 77.5 µM), for the others: at the highest dose activity change, negative = displacement, usual class: inhibitors; actives 0.074% (n = 350,000); apoferritin/1-aminoanthracene competitive binding, fluorescence; active = well fitted inhibition curve with a large enough effect; inconclusive = small, poorly fitted or top-dose-only effect; inactive = no such curve, though single readings can be large or run the other way; note: potency is the fitted concentration of half-maximal effect; % is set by controls: 0 for no effect and ±100 for the full control effect; nearly all actives have a fitted effect of over 20% in size
Target sequence (P02791 2-175 limits assumed): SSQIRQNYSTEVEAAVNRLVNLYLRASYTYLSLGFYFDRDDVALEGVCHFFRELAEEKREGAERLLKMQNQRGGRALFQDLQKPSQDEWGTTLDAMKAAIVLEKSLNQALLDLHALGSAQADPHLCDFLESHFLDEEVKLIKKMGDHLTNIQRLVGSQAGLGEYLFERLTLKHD
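Probe: 1-aminoanthracene (50% saturated, PBS). Protein: horse-spleen apoferritin, 10 uM. Incubation: 10 min, room temperature. Detection: 380 nm excitation, 535 nm emission. Analysis: normalized response, four-parameter Hill.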
Numbers without * were called inactive; ? = inconclusive; . = no result shown.

SMILES	D2 ag-1	D2 PAM-1	D2 antagonist	D2 PAM-2	D2 ag-2	Apoferritin bind
C[C@H](N)C(=O)OCc1ccc([N+](=O)[O-])cc1	1	-4	3	5	-1	5%
CC(=O)N1CCC2(CC1)C(C#N)=C(N)Oc1c2sc2nc(C)cc(C)c12	0	6	-4	-15	-2	-14%
Cn1ccnc1SCc1ccc(Cl)cc1Cl	2	20	-19	-7	-4	-5%
COc1ccc(NC(=O)CCN2C(=O)c3ccncc3C2=O)cc1OC	0	0	34*	-14	-6	-5%
Fc1ccc(NC(=S)NC2CCN(Cc3ccccc3)CC2)cc1	.	.	.	25	-2	-15%
CCOc1ccccc1C(=O)N[C@H](C(=O)Nc1ccc(OC)c(S(=O)(=O)N2CCOCC2)c1)C(C)C	0	7	4	-13	-4	-15%
CN(CC(=O)O/N=C(\N)c1cccc([N+](=O)[O-])c1)S(=O)(=O)c1ccccc1	0	5	4	8	-2	28µM*
COc1cccc(OC)c1C(=O)O/N=C(\N)c1ccncc1	-1	1	7	20	3	5%
Cn1c(N)c(C(=O)CSc2nnc(-c3ccccc3F)n2N)c(=O)n(C)c1=O	0	0	34*	-5	0	6%
N#Cc1ccc(Nc2ccccc2)c(N)c1	1	-14	31*	-10	-4	?
O=C(COC(=O)c1cccc(S(=O)(=O)NCc2ccccc2)c1)Nc1ccccc1OC(F)F	1	-11	-12	-6	0	?
NC(N)=NCCCC(NC(=O)c1ccccc1)C(=O)Nc1ccc([N+](=O)[O-])cc1 (stereo unspecified)	-1	-12	75*	-5	-5	.
N#Cc1cc(N)c(Nc2ccccc2)cc1C#N	0	-3	-10	2	-2	-10%
S=C(Nc1ccc(Cl)c(Cl)c1)NC1CCN(Cc2ccccc2)CC1	2	-28	45*	-18	-1	-12%
Cc1cc(O)cc2c(=O)c3ccccc3sc12	14	-11	7	-2	3	-6%
O=C(Cn1cnc2cc([N+](=O)[O-])ccc2c1=O)NC(c1ccccc1)c1ccccc1	1	8	-11	6	-1	5%
COc1ccc(C(=O)/C=C/Nc2ccc(S(=O)(=O)Nc3cc(OC)nc(OC)n3)cc2)c(OC)c1	0	7	31*	2	-2	-7%
N#Cc1c(-c2cccs2)cc(-c2cccnc2)nc1N	0	-2	49*	-1	0	7%
COC(=O)c1[nH]c2cccc(C)c2c1NC(=O)CN1CCN(c2ccccc2OC)CC1	39*	-22	54*	-12	2	-20%
O=C(CCC1N=C2c3ccccc3N=C(SCc3ccccc3Cl)N2C1=O)N1CCN(c2ccccc2)CC1 (stereo unspecified)	-1	-1	.	.	.	-11%
CC(=O)Nc1sc(N/N=C\c2ccccc2Cl)nc1-c1cccs1	-1	23	-11	55*	14	29%
COc1ccc(N(C(=O)c2csnn2)C(C(=O)NC2CCCC2)c2cccs2)cc1 (stereo unspecified)	0	0	-29	-1	6	-12%
CN1CCN(c2ccc(Cl)cc2NC(=O)C2COc3ccccc3O2)CC1 (stereo unspecified)	0	6	2	-14	0	-9%
COc1cccc(C(=O)N2CCN(Cc3nc(-c4ccoc4)oc3C)CC2)c1	.	.	.	-18	0	.
O=C(NNC1=NCCC1)c1cccc(S(=O)(=O)N2CCCC2)c1	0	12	8	-6	0	0%
SMILES	D2 ag-1	D2 PAM-1	D2 antagonist	D2 PAM-2	D2 ag-2	Apoferritin bind
Cc1cccc(N2CCN(C(=O)CCS(=O)(=O)c3ccc4c(c3)oc(=O)n4C)CC2)c1C	3	-10	15	-18	4	-1%
Oc1ccccc1N1CCN(c2ncnc3scc(-c4ccc(F)cc4)c23)CC1	.	.	.	2	2	-5%
COc1cc(NC(=S)NCC2CCCO2)c(OC)cc1Cl (stereo unspecified)	0	-1	5	-16	-6	-5%
COc1ccc(C(C)=O)cc1CC(=O)Nc1cccc(S(=O)(=O)N2CCOCC2)c1	0	-11	33*	-1	-2	.
COc1cccc(C2CC(c3ccc(Cl)cc3)n3nc(N)nc3N2)c1 (stereo unspecified)	0	4	57*	-3	-3	-5%
O=C(CCS(=O)(=O)c1cc(Br)cc2c1N(C(=O)C1CC1)CC2)NCC1CCCO1 (stereo unspecified)	.	.	.	-7	-3	-2%
COCC(C)Nc1nc(C)c(C(C)=O)s1 (stereo unspecified)	0	-7	-19	-8	-4	-4%
COc1cccc(C2CC(c3ccccc3Cl)n3nnnc3N2)c1 (stereo unspecified)	0	5	-4	9	-1	-10%
COc1ccc(OC)c(N2C(=O)CC(Cc3cc(C)cc(C)c3)C2=O)c1 (stereo unspecified)	0	30*	10	10	-1	0%
Fc1ccccc1N1CCN(Cc2nc(-c3ccccc3)no2)CC1	0	-7	-2	-11	3	-4%
Oc1ccc(Cl)cc1C=Nc1ccccc1Br	1	1	18	-5	-4	-9%
Cc1onc(-c2ccccc2)c1C(=O)OCC(=O)Nc1ccc(Cl)cc1	0	-4	37*	3	3	.
C[C@H](CO)N1C[C@H](C)[C@@H](CN(C)S(=O)(=O)c2cccc(C#N)c2)OCc2cnnn2CCCC1=O	.	.	.	-2	-2	.
COc1ccc2[nH]c3c(c2c1)CCN1C(=O)N([C@@H](C)C(=O)NCc2ccccc2)C(=O)[C@]31C	36*	1	10	-18	-3	-17%
Nc1ncnc(Nc2ccccn2)c1[N+](=O)[O-]	0	9	31*	-7	-2	-5%

High-throughput results deposited in PubChem BioAssay by National Center for Advancing Translational Sciences (NCATS).
